Data published in PubChem BioAssay.
A number with no mark means an inactive call. For part of these data: Results with a measured potency or affinity are listed apart. The source made the active and inactive calls. Unless noted, how the calls were made is not given here.

Key:
[1] = antimalarial activity against Dd2 strain (AID 2302;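 active means growth inhibition above 50% at the single 2 µM test dose, taken to imply half-maximal potency below 2 µM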;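 further: 0% = DMSO untreated growth and 100% = chloroquine plus artemisinin killed control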); conditions: P. falciparum Dd2 in RBCs, LDH growth readout, 72 h; at 2 µM; stronger effect = higher value
[2] = human hepatoma cell viability loss – ATP luminescence, cytotoxicity control for P. falciparum antimalarial project, primary screen (AID 2303;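 active means inhibition above 50%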;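 further: 0% = DMSO wells and 100% = digitonin-killed cells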); conditions: HepG2 viability, 24-48 h, at 10 µM, stronger effect = higher value
[3] = biological target: L-lactate dehydrogenase (Plasmodium falciparum (isolate CDC / Honduras)) (UniProt Q27743); test: PfLDH activity inhibition – cell lysate, 3D7 strain, counter-screen for P. falciparum growth inhibition project (AID 2304);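 further: 0% = vehicle and 100% = reference inhibitor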; conditions: P. falciparum 3D7 crude extract, LDH APAD/NBT absorbance; at 2 µM; stronger effect = higher value
[4] = inhibition of 3D7 malaria parasite growth – strain 3D7 (AID 2306);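 further: 0% = DMSO wells and 100% = chloroquine plus artemisinin control wells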; conditions: P. falciparum 3D7 erythrocytic growth, LDH absorbance, 72 h; at 2 µM; stronger effect = higher value
[5] = biological target: Calcium-dependent protein kinase 1 (Plasmodium falciparum (isolate 3D7)) (UniProt P62344); test: PfCDPK1 kinase inhibitors, biochemical, TCAMS library (AID 1159585; cut-off not given, nearly all actives have IC50 up to about 0.98 µM;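 further: inhibitors leave more ATP so luminescence rises with inhibition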); conditions: recombinant PfCDPK1, Kinase-Glo ATP depletion luminescence
[6] = biological target: Plasmodium falciparum protein kinase 6 (PK6, PF3D7_1337100) (UniProt Q8IDW1); test: PfPK6 kinase inhibitors, biochemical, TCAMS library (AID 1159586); conditions: recombinant PfPK6, Kinase-Glo ATP depletion luminescence
[7] = biological target: Protein kinase 7 (PK7), Plasmodium falciparum 3D7 (PF3D7_0213400) (UniProt Q7YTF7); test: inhibition of Plasmodium PK7 catalytic activity – biochemical, TCAMS antimalarial set, Kinase-Glo luminescence (AID 1159587); conditions: recombinant PfPK7, Kinase-Glo ATP depletion luminescence
[8] = biological target: Calcium-dependent protein kinase 4 (Plasmodium falciparum (isolate 3D7)) (UniProt Q8IBS5); test: PfCDPK4 kinase inhibitors, biochemical, TCAMS library (AID 1159588; cut-off not given, nearly all actives have IC50 up to about 0.91 µM); conditions: recombinant PfCDPK4, Kinase-Glo ATP depletion luminescence
Chain of Calcium-dependent protein kinase 4 (Plasmodium falciparum (isolate 3D7)) (Q8IBS5 whole entry, looked up): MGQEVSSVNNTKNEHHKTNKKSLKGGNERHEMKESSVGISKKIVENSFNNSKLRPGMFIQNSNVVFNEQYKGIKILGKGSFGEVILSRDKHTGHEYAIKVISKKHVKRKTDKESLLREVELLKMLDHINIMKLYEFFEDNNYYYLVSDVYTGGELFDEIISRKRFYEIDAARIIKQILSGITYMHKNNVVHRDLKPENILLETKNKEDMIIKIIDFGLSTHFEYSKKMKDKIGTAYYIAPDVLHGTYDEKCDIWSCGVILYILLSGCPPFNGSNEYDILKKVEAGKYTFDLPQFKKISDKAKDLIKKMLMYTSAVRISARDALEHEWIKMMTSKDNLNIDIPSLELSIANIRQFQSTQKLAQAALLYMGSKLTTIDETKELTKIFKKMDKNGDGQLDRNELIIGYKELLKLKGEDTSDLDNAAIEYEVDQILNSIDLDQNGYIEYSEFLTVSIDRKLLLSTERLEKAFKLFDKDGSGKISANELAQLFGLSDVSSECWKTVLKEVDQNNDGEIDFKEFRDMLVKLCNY

Chain of L-lactate dehydrogenase (Plasmodium falciparum (isolate CDC / Honduras)) (Q27743 whole entry, looked up): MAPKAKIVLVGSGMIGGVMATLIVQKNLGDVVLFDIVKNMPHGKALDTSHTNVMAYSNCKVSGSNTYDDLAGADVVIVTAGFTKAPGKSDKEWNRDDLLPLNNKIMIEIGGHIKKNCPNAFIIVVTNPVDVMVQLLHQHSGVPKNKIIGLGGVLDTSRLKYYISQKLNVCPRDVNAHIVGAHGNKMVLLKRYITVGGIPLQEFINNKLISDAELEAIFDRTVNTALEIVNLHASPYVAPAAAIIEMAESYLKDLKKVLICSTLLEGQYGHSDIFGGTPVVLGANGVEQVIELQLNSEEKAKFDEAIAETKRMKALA
Chain of Plasmodium falciparum protein kinase 6 (PK6, PF3D7_1337100) (Q8IDW1 1-305): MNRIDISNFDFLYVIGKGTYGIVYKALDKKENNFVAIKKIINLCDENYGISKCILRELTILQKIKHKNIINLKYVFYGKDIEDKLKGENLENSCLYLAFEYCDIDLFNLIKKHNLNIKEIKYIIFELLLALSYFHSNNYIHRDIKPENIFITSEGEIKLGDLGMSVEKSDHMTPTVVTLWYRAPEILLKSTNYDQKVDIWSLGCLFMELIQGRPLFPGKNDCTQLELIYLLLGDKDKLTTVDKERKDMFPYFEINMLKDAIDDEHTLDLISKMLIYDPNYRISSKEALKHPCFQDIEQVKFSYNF
Chain of Protein kinase 7 (PK7), Plasmodium falciparum 3D7 (PF3D7_0213400) (Q7YTF7 1-343): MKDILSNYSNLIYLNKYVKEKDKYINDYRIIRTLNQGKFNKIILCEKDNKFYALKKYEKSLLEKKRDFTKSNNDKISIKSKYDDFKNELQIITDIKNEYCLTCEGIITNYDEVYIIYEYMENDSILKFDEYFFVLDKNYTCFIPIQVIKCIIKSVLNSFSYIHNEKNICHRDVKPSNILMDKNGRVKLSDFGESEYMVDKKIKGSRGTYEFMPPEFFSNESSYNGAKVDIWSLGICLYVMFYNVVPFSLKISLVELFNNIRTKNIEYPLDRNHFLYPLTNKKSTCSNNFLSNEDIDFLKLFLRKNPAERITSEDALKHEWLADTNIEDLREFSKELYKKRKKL
Chain of Calcium-dependent protein kinase 1 (Plasmodium falciparum (isolate 3D7)) (P62344 whole entry, looked up): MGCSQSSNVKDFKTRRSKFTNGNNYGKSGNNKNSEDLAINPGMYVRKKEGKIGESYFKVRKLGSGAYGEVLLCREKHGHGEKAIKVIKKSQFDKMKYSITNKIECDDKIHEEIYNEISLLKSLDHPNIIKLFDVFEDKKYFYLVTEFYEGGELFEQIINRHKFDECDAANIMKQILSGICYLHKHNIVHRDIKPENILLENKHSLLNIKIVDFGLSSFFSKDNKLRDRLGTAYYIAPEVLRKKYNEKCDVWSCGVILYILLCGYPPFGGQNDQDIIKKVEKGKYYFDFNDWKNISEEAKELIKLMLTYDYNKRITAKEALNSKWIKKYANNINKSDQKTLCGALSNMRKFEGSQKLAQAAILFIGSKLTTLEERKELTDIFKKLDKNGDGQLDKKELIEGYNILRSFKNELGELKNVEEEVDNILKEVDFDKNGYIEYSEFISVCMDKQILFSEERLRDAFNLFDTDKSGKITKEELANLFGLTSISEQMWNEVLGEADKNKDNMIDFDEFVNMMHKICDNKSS

Row | SMILES | growth inhibition [1] | inhibition [2] | inhibition [3] [%] | growth inhibition [4] | outcome [5] | outcome [6] | outcome [7] | outcome [8]
1 | CC(C)N1CCN(C(=O)c2ccc(CNCCCN3CCN(c4cccc(Cl)c4Cl)CC3)o2)CC1 | 36% | 41% | 1 | 98% (active) | inactive | inactive | inactive | inactive
2 | FC(F)(F)c1ccc2nc(-c3cccc(-c4ccc(CNCc5ccccc5)cc4)c3)[nH]c2c1 | 99% (active) | 25% | -4 | 101% (active) | inactive | inactive | inactive | inactive
3 | CN1CCN(c2ccc(Nc3c4ccccc4nc4ccccc34)cc2)CC1 | 94% (active) | -3% | -4 | 100% (active) | inactive | inactive | inactive | inactive
4 | COc1ccc2c(NN=Cc3cccnc3)ccnc2c1 | 26% | 3% | -4 | 97% (active) | inactive | inactive | inactive | inactive
5 | O=c1c(Br)c(C(F)(F)F)[nH]c2ccc(Oc3ccccc3)cc12 | 17% | 6% | 0 | 91% (active) | inactive | inactive | inactive | inactive
6 | CCS(=O)(=O)N1CCN(c2nc(-c3ccccc3)nc(COC)c2Cc2ccccc2F)CC1 | 34% | -2% | 0 | 82% (active) | inactive | inactive | inactive | inactive
7 | COc1ccc(N2CCN(C(CNC(=O)C3CCCCC3)c3ccc4c(c3)OCO4)CC2)cc1 (configuration not stated) | 83% (active) | 1% | -1 | 92% (active) | inactive | inactive | inactive | inactive
8 | Cc1c(Cn2nc(Cl)c(N3CCNCC3)cc2=O)cccc1NC(=O)Nc1ccc(-c2ccccc2)cc1 | 29% | 96% (active) | 2 | 80% (active) | inactive | inactive | inactive | inactive
9 | CC(C)(CC1CCCCC1)NC(=O)[C@H](CC1CCCCC1)Nc1ccc(C#N)c2ccccc12 | 52% (active) | 14% | -2 | 98% (active) | inactive | inactive | inactive | inactive
10 | Cc1cccc(C(=O)NC(NC(=S)Nc2ccc([N+](=O)[O-])cc2)C(Cl)(Cl)Cl)c1 (configuration not stated) | 66% (active) | 14% | -2 | 96% (active) | inactive | inactive | inactive | inactive
11 | O=C(CC(=O)C(F)(F)F)c1ccccc1[N+](=O)[O-] | 95% (active) | 65% (active) | -6 | 97% (active) | inactive | inactive | inactive | inactive
12 | NC1CCN(Cc2ccc(-c3cccc(-c4nc5ccc(F)cc5[nH]4)c3)cc2)C1 (configuration not stated) | 16% | 47% | 3 | 100% (active) | inactive | inactive | inactive | inactive
13 | Cc1ccc2nc(C)cc(NN=Cc3ccccc3Cl)c2c1 | 62% (active) | 6% | -2 | 100% (active) | inactive | inactive | inactive | inactive
14 | O=C(NC1CCN(c2ccc(F)cc2[N+](=O)[O-])CC1)c1cccs1 | 91% (active) | -9% | -1 | 90% (active) | inactive | inactive | inactive | inactive
15 | Cn1c(NC2CCN(CC3CCN(C(=O)/C=C/c4ccc(Cl)c(Cl)c4)CC3)CC2)nc2ccccc21 | 100% (active) | 99% (active) | 3 | 101% (active) | inactive | inactive | inactive | inactive
16 | CC[C@H](C)CNC(=O)c1ccnc(-c2ccc(CN3CCC(N4CCCC4)CC3)cc2)c1 | 84% (active) | 13% | -2 | 99% (active) | inactive | inactive | inactive | inactive
17 | CCc1ccc(-n2c(NC(=O)c3ccccc3)nc3ccc(S(=O)(=O)NC(C)C(C)C)cc32)cc1 (configuration not stated) | -4% | 48% | 0 | 88% (active) | inactive | inactive | inactive | inactive
18 | CCCNCc1ccc(-c2ccc(CN(CCOC)C(=O)c3ccccc3)cc2)nc1 | 25% | 16% | -7 | 94% (active) | inactive | inactive | inactive | inactive
19 | Cc1cccc(Nc2c(-c3cc(Br)ccc3O)nc3ncccn23)c1 | 98% (active) | -2% | 1 | 100% (active) | inactive | inactive | inactive | inactive
20 | c1cc(Nc2nccc(-c3cnn4ncccc34)n2)cc(-c2cnco2)c1 | 83% (active) | 54% (active) | 3 | 96% (active) | inactive | inactive | inactive | inactive

Row | SMILES | growth inhibition [1] | inhibition [2] | inhibition [3] [%] | growth inhibition [4] | outcome [5] | outcome [6] | outcome [7] | outcome [8]
21 | C=CCO[C@@H]1O[C@H](COC(c2ccccc2)(c2ccccc2)c2ccccc2)[C@@H](OC(C)=O)[C@H](OC(C)=O)[C@H]1NC(C)=O | 66% (active) | -1% | -1 | 93% (active) | inactive | inactive | inactive | inactive
22 | CNCCCn1c(N(C)C)nc2cc(-n3cnc4cc(-c5ccc(Cl)cc5)sc4c3=O)ccc21 | 27% | 39% | 1 | 86% (active) | inactive | inactive | inactive | inactive
23 | CCCc1cc(N2CCC(N(CC)CC)C2)nc(Nc2ccc(OC)cc2)n1 (configuration not stated) | 4% | 9% | 4 | 90% (active) | inactive | inactive | inactive | inactive
24 | CCCCOc1cc2[nH]cc(C(=O)OCC)c(=O)c2cc1OCCCC | 96% (active) | -9% | -2 | 97% (active) | inactive | inactive | inactive | inactive
25 | COc1ccc2nc3cc(Cl)ccc3c(NCCO)c2c1 | 93% (active) | 12% | 9 | 101% (active) | inactive | inactive | inactive | inactive
26 | O=C(CCc1cnc[nH]1)Nc1ccc(-c2ccc(-c3nc4ccccc4[nH]3)cc2)cc1 | 70% (active) | 46% | 0 | 98% (active) | inactive | inactive | inactive | inactive
27 | Cc1ccccc1Nc1nc(NCc2ccccc2)nc2ccccc12 | 35% | 39% | -3 | 88% (active) | inactive | inactive | inactive | inactive
28 | c1cc(CN2CCC(CCN3CCCCC3)CC2)cc(-c2csc(-c3nc4ccccc4[nH]3)c2)c1 | 99% (active) | 89% (active) | -3 | 99% (active) | inactive | inactive | inactive | inactive
29 | COc1cc(Cc2cnc(N)nc2N)c2ccsc2c1OC | 4% | 5% | 0 | 92% (active) | inactive | inactive | inactive | inactive
30 | COc1ccc2nccc([C@@H](O)CN3CCC(NCc4[nH]c5ccccc5c4F)CC3)c2c1 | 61% (active) | 19% | 3 | 102% (active) | inactive | inactive | inactive | inactive
31 | CC(C)(C)c1ccc(NC(=O)c2cccc(CN3CCCN(Cc4ccsc4)CC3)c2)cc1 | 3% | 33% | -4 | 96% (active) | inactive | inactive | inactive | inactive
32 | O=S(=O)(NCCN1CCCC1)c1ccc(-c2ccc(CNC3Cc4ccccc4C3)cc2)s1 | 97% (active) | 47% | -2 | 100% (active) | inactive | inactive | inactive | inactive
33 | CNC(=O)c1cc(S(=O)(=O)Nc2ccc(OC)cc2)cs1 | 48% | 11% | -6 | 95% (active) | inactive | inactive | inactive | inactive
34 | Cc1cc(Oc2ccc(-n3ccnc3)cc2)nc(N2CCN(CCCN3CCCC3)CC2)n1 | 7% | 5% | 0 | 90% (active) | inactive | inactive | inactive | inactive
35 | CCN(CC)CCCN(CCCN(CC)CC)c1cc(C)nc(Nc2ccc3cc(Br)ccc3c2)n1 | 73% (active) | 12% | 3 | 100% (active) | inactive | inactive | inactive | inactive
36 | O=C(Nc1cc(=O)[nH]c2nc(-c3ccccc3)nn12)C1CCCCC1 | 89% (active) | -9% | -4 | 86% (active) | inactive | inactive | inactive | inactive
37 | O=C(/C=C/c1ccc(Cl)c(Cl)c1)NCCCCN1CCCN(C(=O)Nc2ccc(C(F)(F)F)cc2)CC1 | -1% | 35% | 5 | 94% (active) | inactive | inactive | inactive | inactive
38 | O=C(/C=C/c1ccc(I)cc1)NCCCCCN1CCC(c2c[nH]c3ccc(O)cc23)CC1 | 1% | 14% | 2 | 97% (active) | inactive | inactive | inactive | inactive
39 | COc1cc2nc(NCc3ccccc3)nc(NCc3ccccc3)c2cc1OC | 102% (active) | 66% (active) | -3 | 102% (active) | inactive | inactive | inactive | inactive
